Drawing on PubChem BioAssay (NCI), this text covers growth for eight compounds.

This is part of a sample that, as a whole, favours compounds with a hit. Of some 83,000 tested, about 20% had one in any assay.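 Testing used 96-well plates and a 48-hour single-concentration exposure. Example: -40 means 40% of the starting cells died.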 A number with no mark means an inactive call. Calls of active or inactive are those of the source. How the source made its calls: active means growth percent below 10; inactive means the rest.

Among the test systems are DU-145 prostate; K-562 leukemia; MALME-3M melanoma; MDA-MB-231 breast; RXF 393 renal; SF-268 CNS; SF-295 CNS; SF-539 CNS; UACC-257 melanoma; M14 melanoma; HCT-15 colon; HT29 colon; SNB-75 CNS; SNB-19 CNS; PC-3 prostate; SK-MEL-5 melanoma; UACC-62 melanoma; LOX IMVI melanoma; SK-MEL-28 melanoma; U251 CNS.
What all share (experiment): NCI-60 one-dose screen, 48 h (100 = growth as untreated, 0 = no growth, -100 = all killed)
Details in all cases: 10 µM

As to `COc1cc(NC(=O)Nc2cnc(Nc3ccc(N4CCOCC4)cc3)nc2Oc2cccc(OC)c2)cc(OC)c1`, the growth with DU-145 prostate was 36.9%; in the assay with K-562 leukemia it was 55.4%; with MALME-3M melanoma, 8.57% (active); in the assay on MDA-MB-231 breast, 16.9%; in the assay on RXF 393 renal, -32.5% (active); in the assay with SF-268 CNS, 50%. For the same compound, the growth with SF-295 CNS was 34.6%; with SF-539 CNS, -68.4% (active); with UACC-257 melanoma, 48%; with M14 melanoma, 45.2%; with HCT-15 colon, 81.9%; in the assay with HT29 colon it was 37.2%. For the same compound, the growth with SNB-75 CNS was 9.13% (active); with SNB-19 CNS, 66.6%; in the assay with PC-3 prostate, 47.5%; in the assay with SK-MEL-5 melanoma it was -19.9% (active); in the assay on UACC-62 melanoma, 22.8%; with LOX IMVI melanoma, 33.3%. Moreover, in the assay with SK-MEL-28 melanoma, the growth was 32.2%.
Regarding `C/C(=C/CCC(C)[C@@H]1CC[C@]2(C)C3=C(CC[C@@]12C)[C@@]1(C)CCC(=O)C(C)(C)[C@@H]1CC3)C(=O)O` (stereo partly specified), the growth in the assay on DU-145 prostate was -92.3% (active); in the assay with K-562 leukemia, -16.1% (active); with MALME-3M melanoma, -88.9% (active); in the assay with MDA-MB-231 breast, -76.8% (active); in the assay with RXF 393 renal, -90.2% (active); in the assay with SF-268 CNS, -92.2% (active). Further, the growth in the assay with SF-295 CNS is -90.5% (active); in the assay with SF-539 CNS it was -76% (active); with UACC-257 melanoma, -57.5% (active); with M14 melanoma it was -76.8% (active); with HCT-15 colon, -66.6% (active); with HT29 colon it was -65.8% (active). In addition, the growth was -68.1% (active) in the assay with SNB-75 CNS; -78.1% (active) in the assay on SNB-19 CNS; -29.8% (active) in the assay on PC-3 prostate; -98.2% (active) in the assay on SK-MEL-5 melanoma; -92.4% (active) in the assay with UACC-62 melanoma; -53.9% (active) in the assay on LOX IMVI melanoma. Also, the growth in the assay with SK-MEL-28 melanoma is -83.9% (active).
`CCOC(=O)CC(S(=O)(=O)c1ccccc1)S(=O)(=O)c1ccccc1`: the growth with DU-145 prostate was 111%; in the assay on K-562 leukemia, 78.7%; with MALME-3M melanoma, 39.8%; with MDA-MB-231 breast it was 109%; in the assay on RXF 393 renal, 57.5%; in the assay with SF-268 CNS it was 101%. In addition, the growth in the assay on SF-295 CNS is 108%; in the assay on SF-539 CNS it was 104%; in the assay with UACC-257 melanoma, 89.6%; with M14 melanoma, 115%; in the assay with HCT-15 colon it was 93.4%; with HT29 colon, 91%. Besides, the growth with SNB-75 CNS was 96.2%; with SNB-19 CNS, 93.4%; with PC-3 prostate, 97.7%; with SK-MEL-5 melanoma it was 96.6%; in the assay with UACC-62 melanoma it was 103%; in the assay with LOX IMVI melanoma, 98.6%. Further, the growth in the assay on SK-MEL-28 melanoma is 109%.
As to `COc1ccc(-c2n[nH]nc2-c2cc(OC)c3c(c2OC)OCO3)cc1`, the growth in the assay with DU-145 prostate was 10.2%; with K-562 leukemia, 10.7%; in the assay with MALME-3M melanoma, 61.7%; in the assay on MDA-MB-231 breast, 32%; in the assay with RXF 393 renal, -9.08% (active); in the assay with SF-268 CNS, 48.8%. In addition, the growth in the assay on SF-295 CNS is 4.67% (active); in the assay on SF-539 CNS it was -2.99% (active); in the assay with UACC-257 melanoma, 48%; with M14 melanoma, 20.6%; in the assay with HCT-15 colon, 35.5%; with HT29 colon, 4.41% (active). The growth in the assay on SNB-75 CNS is 4.8% (active); with SNB-19 CNS it was 51.8%; in the assay on PC-3 prostate, 26.3%; in the assay on SK-MEL-5 melanoma it was 6.78% (active); with UACC-62 melanoma it was 40.6%; in the assay with LOX IMVI melanoma, 37%. Besides, the growth in the assay on SK-MEL-28 melanoma was 63%.
In the case of `Cc1c(Cl)cccc1NC(=O)CCCl`, the growth is 106% in the assay on DU-145 prostate; 88.2% in the assay on K-562 leukemia; 108% with MALME-3M melanoma; 121% with MDA-MB-231 breast; 112% in the assay with RXF 393 renal; 97.8% in the assay with SF-268 CNS. Also, the growth with SF-295 CNS was 106%; with SF-539 CNS, 102%; in the assay with UACC-257 melanoma it was 89.2%; with M14 melanoma, 97%; in the assay with HCT-15 colon, 110%; in the assay on HT29 colon, 95.4%. In addition, the growth in the assay on SNB-75 CNS was 98.1%; in the assay on SNB-19 CNS it was 96.7%; with PC-3 prostate, 94.3%; in the assay on SK-MEL-5 melanoma it was 104%; with UACC-62 melanoma, 93.2%; with LOX IMVI melanoma, 101%. Also, the growth in the assay with SK-MEL-28 melanoma was 108%.
Consider `CCOC(=O)C1C(C(=O)OCC)C2C(=O)C3C(C(=O)OCC)C(C(=O)OCC)C3C(=O)C12` (stereo unspecified), for which the growth is 110% in the assay with DU-145 prostate; 94.2% in the assay with K-562 leukemia; 106% in the assay on MALME-3M melanoma; 110% in the assay with MDA-MB-231 breast; 112% in the assay with RXF 393 renal; 101% in the assay with SF-268 CNS. In addition, the growth in the assay with SF-295 CNS was 101%; with SF-539 CNS, 105%; in the assay on UACC-257 melanoma it was 108%; in the assay with M14 melanoma, 110%; with HCT-15 colon it was 103%; in the assay on HT29 colon, 105%. Also, the growth with SNB-75 CNS was 99.9%; in the assay on SNB-19 CNS, 96.4%; with PC-3 prostate, 97.6%; in the assay on SK-MEL-5 melanoma, 100%; in the assay with UACC-62 melanoma, 101%; with LOX IMVI melanoma, 96.6%. The growth in the assay with SK-MEL-28 melanoma was 105%.
Take `CS(=O)(=O)c1nccc(-c2c(-c3ccc(OCCc4ccccc4)cc3)nc3sccn23)n1`: the growth was 94% with DU-145 prostate; 100% in the assay with K-562 leukemia; 103% with MALME-3M melanoma; 85.2% in the assay on MDA-MB-231 breast; 92.5% in the assay on RXF 393 renal; 104% in the assay with SF-268 CNS. Also, the growth in the assay on SF-295 CNS was 108%; with SF-539 CNS, 85.5%; in the assay on UACC-257 melanoma it was 103%; in the assay with M14 melanoma, 94.6%; in the assay with HCT-15 colon, 103%; in the assay on HT29 colon, 88.1%. In addition, the growth was 89.1% in the assay with SNB-75 CNS; 89.4% in the assay with SNB-19 CNS; 95.9% in the assay on U251 CNS; 88% with UACC-62 melanoma; 92.6% in the assay with LOX IMVI melanoma; 96.3% in the assay on SK-MEL-28 melanoma.
With `O=c1cn[nH]c2ccc(Br)cc12`, the growth is 105% in the assay on DU-145 prostate; 95.7% with K-562 leukemia; 114% in the assay with MALME-3M melanoma; 116% with MDA-MB-231 breast; 95.3% in the assay with RXF 393 renal; 99.9% with SF-268 CNS. Also, the growth in the assay with SF-295 CNS is 107%; in the assay on SF-539 CNS, 95.6%; in the assay with UACC-257 melanoma, 104%; in the assay with M14 melanoma it was 101%; with HCT-15 colon it was 104%; in the assay on HT29 colon, 95.7%. Moreover, the growth with SNB-75 CNS was 96.2%; with SNB-19 CNS it was 106%; in the assay with PC-3 prostate, 95.4%; with SK-MEL-5 melanoma, 100%; in the assay on UACC-62 melanoma, 112%; in the assay with LOX IMVI melanoma it was 97.2%. Besides, the growth with SK-MEL-28 melanoma was 123%.
